# Results reported in PubChem BioAssay (NCATS).
# Where “and” joins values, the source holds several entries; their conditions need not be identical. Equal entries are not always repeated. Records with an inconclusive call do not appear. Entries that show only a call come without a potency. Some structures have more than one record in an assay (separate samples or runs), and their calls can disagree. Calls of active or inactive are those of the source. Unless noted, the call rests on the fitted dose curve; in most records, active means well fitted curve in the direction sought with a large enough effect; inconclusive means small, poorly fitted or top-dose-only effect, or another doubt; inactive means no such curve, though single readings can be large; an effect the other way counts as inactive or inconclusive.
# How the values were obtained:
# [1] = Primary qHTS for small molecule stabilizers of the endoplasmic reticulum resident proteome: Secreted ER Calcium Modulated Protein (SERCaMP) assay (AID 1508630)
# Summary of the method: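 The SH-SY5Y reporter protocol was run at 3 concentrations up to 38.3 uM (primary) or 11 concentrations (follow-up): 16 h compound, 100 nM thapsigargin for 4 h, then extracellular luciferase luminescence.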
# [2] = A High-Content qHTS Against Drug Library for the Identification of Small Molecules that Inhibit DYT1 Early Onset Primary Dystonia-Associated Cell Pathology (AID 1645839; calls by dose curve; further: potency means the concentration at half of the fitted maximal effect)
# Summary of the method: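 Induced EGFP-delE TorsinA cells are imaged after 48 h of compound treatment. Punctate fusion-protein distribution gives the %pathology value, while nuclei counts flag toxicity. Wild-type EGFP-hTOR1A cells define the normal pattern.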
# [3] = Primary qHTS for inhibitors of nuclear receptor binding SET domain protein 2 (NSD2) in an isogenic RCH-ACV NSD2 p.E1099K mutant (9B) (AID 1645876); further: nearly all actives have a fitted effect of over 70% in size; further: potency means the concentration at half of the fitted maximal effect
# [4] = Primary qHTS for inhibitors of nuclear receptor binding SET domain protein 2 (NSD2) in an RCH-ACV wild type WT cells (2C) (AID 1645877); further: nearly all actives have a fitted effect of over 70% in size; further: potency means the concentration at half of the fitted maximal effect
# [5] = NCATS anti-infectives library activity on HEK293 viability as a counter-qHTS vs the C. elegans viability qHTS (AID 1745854)
# Summary of the method: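 CellTiter-Glo luminescence, read on a CCD imager, scored viability of HEK293 cells after 24 hr compound exposure at 37C. Library tested in several concentrations, 1:5 steps, up to 41.7 uM; digitonin served as control.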
# [6] = NCATS anti-infectives library activity on the primary C. elegans qHTS viability assay (AID 1745855; calls by dose curve); details: C. elegans worm area imaging, day 7; at 41.8 µM (top of the series)
# Summary of the method: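 Titration-based screen in worms: eggs hatched overnight in M9, L1 larvae fed TOP10 capsules in S medium with compound, incubated 21 °C for 7 days; fluorescent objects gated by size and intensity at days 0, 3 and 7.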
# [7] = target: Cytochrome P450 2D6 (Homo sapiens) (UniProt P10635); assay: Cytochrome P450 family 2 subfamily D member 6 (CYP2D6) small molecule antagonists: luciferase biochemical (cell-free) qHTS assay (AID 1645840; active means well fitted curve in the direction sought with a large enough effect in the repeat runs; an effect the other way counts as inactive or inconclusive; further: nearly all actives have a fitted effect of over 55% in size; further: potency means the concentration at half of the fitted maximal effect)
# Summary of the method: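 P450-Glo CYP2D6 system: proluciferin substrate converted by enzyme to luciferin, read by luminescence proportional to activity. Enzyme-substrate mix with compound 10 min at room temperature, then NADPH regeneration 1 h before detection reagent.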
# [8] = target: Cytochrome P450 2C9 (Homo sapiens) (UniProt P11712); assay: Cytochrome P450 family 2 subfamily C member 9 (CYP2C9) small molecule antagonists: luciferase biochemical (cell-free) qHTS assay (AID 1645842; active means well fitted curve in the direction sought with a large enough effect in the repeat runs; an effect the other way counts as inactive or inconclusive; further: nearly all actives have a fitted effect of over 55% in size; further: potency means the concentration at half of the fitted maximal effect)
# Summary of the method: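 P450-Glo CYP2C9 system: proluciferin substrate with enzyme in mix containing 0.4% BSA, 10 min at room temperature, then NADPH regeneration solution added and incubated 1 h at 37C. Detection reagent stopped reaction; luminescence read after 20 min as RLU.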
# [9] = target: Catechol O-methyltransferase (Homo sapiens) (UniProt P21964); assay: Confirmatory Screen for Target Class Profiling of Small Molecule Inhibitors of Methyltransferases (AID 1745852; calls by dose curve); details: MTase-Glo luminescence, SAH detection, recombinant enzyme; measured here: COMT max response; stronger effect = lower value
# [10] = target: Guanidinoacetate N-methyltransferase (Homo sapiens) (UniProt Q14353); assay: as above; details: MTase-Glo luminescence, SAH detection, recombinant enzyme; at 57.3 µM (top of the series)
# [11] = target: Nicotinamide N-methyltransferase (Homo sapiens) (UniProt P40261); assay: as above; details: MTase-Glo luminescence, SAH detection, recombinant enzyme; measured here: NNMT max response; stronger effect = lower value
# [12] = target: Phenylethanolamine N-methyltransferase (Homo sapiens) (UniProt P11086); assay: as above; details: MTase-Glo luminescence, SAH detection, recombinant enzyme; measured here: PNMT max response; stronger effect = lower value
# [13] = target: Cytochrome P450 3A4 (Homo sapiens) (UniProt P08684); assay: Cytochrome P450 family 3 subfamily A member 4 (CYP3A4) small molecule antagonists: luciferase qHTS assay (AID 1645841; active means well fitted curve in the direction sought with a large enough effect in the repeat runs; an effect the other way counts as inactive or inconclusive; further: nearly all actives have a fitted effect of over 45% in size)
# Summary of the method: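 P450-Glo CYP3A4 enzyme with proluciferin substrate was preincubated with DMSO-dissolved compounds for 10 min at room temperature. NADPH regeneration solution started a 1 h reaction. Detection reagent stopped it, and luminescence was read after 20 min.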
# Papain (Carica papaya) = Papain (Carica papaya) (UniProt P00784); assay: Primary qHTS assay for inhibitors of the protease papain (AID 1645873);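 further: papain turnover of Z-FR-AMC read as the AMC fluorescence gain over 10 min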
# [14] = target: Rap guanine nucleotide exchange factor 3 (Homo sapiens) (UniProt O95398); assay: Confirmatory qHTS for agonist of cAMP-regulated guanine nucleotide exchange factor 3 (EPAC1) (AID 1645881);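 further: EPAC1 catalysed release of BODIPY-GDP from Rap1B seen as fluorescence loss; nearly all actives have a fitted effect of over 75% in size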
# [15] = target: Rap guanine nucleotide exchange factor 4 (Homo sapiens) (UniProt Q8WZA2); assay: Confirmatory qHTS for agonist of cAMP-regulated guanine nucleotide exchange factor 4 (EPAC2) (AID 1645884);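 further: nucleotide exchange releases bodipy-GDP from Rap1 and this lowers its fluorescence; nearly all actives have a fitted effect of over 65% in size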
# [16] = target: Rap guanine nucleotide exchange factor 3 (Homo sapiens) (UniProt O95398); assay: Confirmatory qHTS for antagonist of cAMP-regulated guanine nucleotide exchange factor 3 (EPAC1) (AID 1645880); further: nearly all actives have a fitted effect of over 55% in size
# Summary of the method: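 Released BODIPY-GDP fluoresces less than Rap1-bound BODIPY-GDP; the signal is followed at 480/540 nm at 5-min intervals over 30 min, after 5 min at room temperature. Reactions contain 100 nM EPAC1, 250 nM RAP1B-BODIPY-GDP and 50 uM GDP; results are normalized to ATA and DMSO.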
# [17] = target: Rap guanine nucleotide exchange factor 4 (Homo sapiens) (UniProt Q8WZA2); assay: Confirmatory qHTS for antagonist of cAMP-regulated guanine nucleotide exchange factor 4 (EPAC2) (AID 1645885); further: nearly all actives have a fitted effect of over 25% in size
# Sequence of Papain (Carica papaya) (P00784 whole entry, looked up): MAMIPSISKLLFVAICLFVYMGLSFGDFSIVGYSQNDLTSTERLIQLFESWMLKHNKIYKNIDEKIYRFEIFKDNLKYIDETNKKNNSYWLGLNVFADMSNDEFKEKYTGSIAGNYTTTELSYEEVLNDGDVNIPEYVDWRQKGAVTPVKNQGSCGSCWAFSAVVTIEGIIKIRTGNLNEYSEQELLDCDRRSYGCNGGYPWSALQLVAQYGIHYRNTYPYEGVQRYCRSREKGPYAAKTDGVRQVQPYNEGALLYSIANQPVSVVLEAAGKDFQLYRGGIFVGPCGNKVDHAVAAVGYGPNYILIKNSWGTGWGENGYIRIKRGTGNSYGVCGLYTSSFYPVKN
# Sequence of Rap guanine nucleotide exchange factor 4 (Homo sapiens) (Q8WZA2 whole entry, looked up): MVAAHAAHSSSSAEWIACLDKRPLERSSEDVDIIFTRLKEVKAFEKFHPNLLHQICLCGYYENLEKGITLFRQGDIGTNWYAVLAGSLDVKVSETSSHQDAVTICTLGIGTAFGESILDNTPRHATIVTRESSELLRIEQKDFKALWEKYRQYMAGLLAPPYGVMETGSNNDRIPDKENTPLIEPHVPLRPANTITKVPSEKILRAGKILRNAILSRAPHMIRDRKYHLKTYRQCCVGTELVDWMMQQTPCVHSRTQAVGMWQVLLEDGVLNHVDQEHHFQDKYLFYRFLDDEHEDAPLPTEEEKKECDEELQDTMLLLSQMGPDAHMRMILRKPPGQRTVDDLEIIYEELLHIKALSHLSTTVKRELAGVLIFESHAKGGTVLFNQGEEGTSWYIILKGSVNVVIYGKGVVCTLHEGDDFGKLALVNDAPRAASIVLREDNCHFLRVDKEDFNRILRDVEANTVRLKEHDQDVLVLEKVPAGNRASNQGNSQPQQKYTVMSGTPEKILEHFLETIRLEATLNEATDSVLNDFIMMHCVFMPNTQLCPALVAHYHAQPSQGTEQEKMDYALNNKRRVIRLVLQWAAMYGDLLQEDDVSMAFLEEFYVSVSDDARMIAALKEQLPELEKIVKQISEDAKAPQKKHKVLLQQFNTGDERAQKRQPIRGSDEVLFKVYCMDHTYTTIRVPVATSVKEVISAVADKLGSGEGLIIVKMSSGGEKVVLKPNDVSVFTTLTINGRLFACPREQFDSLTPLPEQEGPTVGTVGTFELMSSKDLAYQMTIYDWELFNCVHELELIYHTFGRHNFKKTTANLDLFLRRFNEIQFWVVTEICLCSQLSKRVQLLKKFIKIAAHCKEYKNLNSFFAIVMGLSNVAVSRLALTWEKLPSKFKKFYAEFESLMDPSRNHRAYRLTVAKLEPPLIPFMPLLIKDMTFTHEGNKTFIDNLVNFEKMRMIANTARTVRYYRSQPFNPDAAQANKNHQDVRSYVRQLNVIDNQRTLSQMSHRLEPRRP
# Sequence of Cytochrome P450 2D6 (Homo sapiens) (P10635 whole entry, looked up): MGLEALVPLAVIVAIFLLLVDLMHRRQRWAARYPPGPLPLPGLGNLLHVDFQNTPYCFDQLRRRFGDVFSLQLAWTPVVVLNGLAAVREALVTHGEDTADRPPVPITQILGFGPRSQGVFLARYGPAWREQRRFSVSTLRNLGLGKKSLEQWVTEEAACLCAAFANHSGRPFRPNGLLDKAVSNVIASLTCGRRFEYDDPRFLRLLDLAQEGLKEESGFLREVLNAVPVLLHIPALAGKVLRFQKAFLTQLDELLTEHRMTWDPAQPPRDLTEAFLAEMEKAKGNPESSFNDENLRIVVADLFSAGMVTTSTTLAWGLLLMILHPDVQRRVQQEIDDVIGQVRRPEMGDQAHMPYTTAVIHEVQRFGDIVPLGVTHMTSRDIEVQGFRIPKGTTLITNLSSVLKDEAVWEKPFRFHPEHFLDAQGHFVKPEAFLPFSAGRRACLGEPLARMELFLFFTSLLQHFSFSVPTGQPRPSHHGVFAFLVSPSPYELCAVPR
# Sequence of Rap guanine nucleotide exchange factor 3 (Homo sapiens) (O95398 whole entry, looked up): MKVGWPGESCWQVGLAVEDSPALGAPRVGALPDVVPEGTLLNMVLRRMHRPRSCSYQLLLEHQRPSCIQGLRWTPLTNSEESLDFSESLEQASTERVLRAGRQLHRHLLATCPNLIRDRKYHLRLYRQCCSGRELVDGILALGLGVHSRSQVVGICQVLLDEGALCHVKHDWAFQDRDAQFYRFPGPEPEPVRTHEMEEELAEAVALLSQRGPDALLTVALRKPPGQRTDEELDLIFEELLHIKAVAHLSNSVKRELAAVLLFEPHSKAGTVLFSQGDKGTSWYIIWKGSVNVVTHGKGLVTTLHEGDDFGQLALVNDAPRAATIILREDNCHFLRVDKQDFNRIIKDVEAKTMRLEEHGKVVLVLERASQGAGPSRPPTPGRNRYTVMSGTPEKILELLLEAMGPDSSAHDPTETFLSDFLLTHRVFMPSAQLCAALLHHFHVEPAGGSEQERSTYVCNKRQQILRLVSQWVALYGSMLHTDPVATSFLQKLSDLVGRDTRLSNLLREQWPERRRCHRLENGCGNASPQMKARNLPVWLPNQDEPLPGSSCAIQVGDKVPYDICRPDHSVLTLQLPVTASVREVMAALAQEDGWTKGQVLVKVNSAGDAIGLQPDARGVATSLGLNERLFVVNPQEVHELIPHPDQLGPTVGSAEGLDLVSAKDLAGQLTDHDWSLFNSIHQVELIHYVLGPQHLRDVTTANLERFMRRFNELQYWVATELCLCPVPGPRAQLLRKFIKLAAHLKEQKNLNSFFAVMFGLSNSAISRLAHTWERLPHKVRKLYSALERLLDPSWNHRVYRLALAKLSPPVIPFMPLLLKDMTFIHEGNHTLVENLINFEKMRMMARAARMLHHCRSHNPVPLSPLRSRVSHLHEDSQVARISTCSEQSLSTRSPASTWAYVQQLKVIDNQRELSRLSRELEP
# Sequence of Cytochrome P450 2C9 (Homo sapiens) (P11712 whole entry, looked up): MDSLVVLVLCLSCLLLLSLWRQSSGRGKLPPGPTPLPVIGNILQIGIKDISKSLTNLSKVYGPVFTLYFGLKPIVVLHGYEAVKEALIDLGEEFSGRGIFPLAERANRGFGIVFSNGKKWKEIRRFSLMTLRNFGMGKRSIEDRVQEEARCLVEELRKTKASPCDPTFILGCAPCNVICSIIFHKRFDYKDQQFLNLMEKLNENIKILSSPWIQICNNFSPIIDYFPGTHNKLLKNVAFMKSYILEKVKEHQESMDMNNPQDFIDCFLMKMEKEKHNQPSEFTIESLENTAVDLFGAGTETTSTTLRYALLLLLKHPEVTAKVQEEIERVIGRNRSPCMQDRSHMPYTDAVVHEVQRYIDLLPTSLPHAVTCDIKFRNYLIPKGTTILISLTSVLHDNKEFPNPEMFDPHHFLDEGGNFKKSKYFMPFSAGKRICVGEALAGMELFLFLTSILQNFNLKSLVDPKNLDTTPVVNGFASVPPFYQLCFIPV
# Sequence of Catechol O-methyltransferase (Homo sapiens) (P21964 whole entry, looked up): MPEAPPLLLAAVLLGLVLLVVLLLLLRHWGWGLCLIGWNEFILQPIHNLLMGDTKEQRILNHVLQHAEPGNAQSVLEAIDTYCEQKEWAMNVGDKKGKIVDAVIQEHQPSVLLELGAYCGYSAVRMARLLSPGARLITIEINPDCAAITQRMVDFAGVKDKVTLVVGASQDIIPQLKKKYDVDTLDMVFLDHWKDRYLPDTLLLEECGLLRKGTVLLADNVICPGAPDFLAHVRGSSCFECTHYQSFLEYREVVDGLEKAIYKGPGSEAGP
# Sequence of Nicotinamide N-methyltransferase (Homo sapiens) (P40261 whole entry, looked up): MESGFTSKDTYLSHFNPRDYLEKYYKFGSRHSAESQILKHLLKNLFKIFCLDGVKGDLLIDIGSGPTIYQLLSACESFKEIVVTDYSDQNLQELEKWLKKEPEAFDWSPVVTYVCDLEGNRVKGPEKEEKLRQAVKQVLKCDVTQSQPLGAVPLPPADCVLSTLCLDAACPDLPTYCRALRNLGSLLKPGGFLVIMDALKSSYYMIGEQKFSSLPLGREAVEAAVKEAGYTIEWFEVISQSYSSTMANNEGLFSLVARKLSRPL
# Sequence of Phenylethanolamine N-methyltransferase (Homo sapiens) (P11086 whole entry, looked up): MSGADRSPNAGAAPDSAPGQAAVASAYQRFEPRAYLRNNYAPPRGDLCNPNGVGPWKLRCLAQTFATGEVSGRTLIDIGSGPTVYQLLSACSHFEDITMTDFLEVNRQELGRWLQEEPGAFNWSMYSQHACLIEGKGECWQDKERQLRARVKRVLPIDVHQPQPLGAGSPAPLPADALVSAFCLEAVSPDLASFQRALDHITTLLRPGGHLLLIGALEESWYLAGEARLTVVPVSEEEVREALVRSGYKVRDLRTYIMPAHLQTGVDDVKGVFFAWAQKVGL
# Sequence of Cytochrome P450 3A4 (Homo sapiens) (P08684 whole entry, looked up): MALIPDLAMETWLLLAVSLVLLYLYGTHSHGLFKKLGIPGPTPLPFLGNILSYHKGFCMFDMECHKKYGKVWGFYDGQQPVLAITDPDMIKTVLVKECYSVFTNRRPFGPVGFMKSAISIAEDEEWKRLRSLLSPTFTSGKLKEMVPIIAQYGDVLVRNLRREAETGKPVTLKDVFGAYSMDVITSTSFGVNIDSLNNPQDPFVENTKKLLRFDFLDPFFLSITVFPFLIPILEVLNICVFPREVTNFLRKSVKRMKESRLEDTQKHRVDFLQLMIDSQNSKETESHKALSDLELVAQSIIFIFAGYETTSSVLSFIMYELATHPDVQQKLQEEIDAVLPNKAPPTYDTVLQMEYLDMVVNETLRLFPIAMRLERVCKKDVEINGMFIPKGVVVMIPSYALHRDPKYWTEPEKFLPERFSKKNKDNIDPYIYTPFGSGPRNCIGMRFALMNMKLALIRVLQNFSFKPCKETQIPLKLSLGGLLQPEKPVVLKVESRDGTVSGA
structure (smiles),measurement,setting,value
CCOc1nc2cccc(C(=O)O)c2n1Cc1ccc(-c2ccccc2-c2nn[nH]n2)cc1,Potency,[1],inactive
same,Potency,[2],inactive
same,Potency,[3],inactive
same,Potency,[4],inactive
same,outcome,[5],inactive
same,outcome,[6],inactive
Cc1ccc(C(C)C)cc2c(C)ccc1-2,Potency,[1],inactive
same,Potency,[7],inactive
same,Potency,[8],inactive
same,Potency,[3],inactive
CC[N+](CC)(CC)CCOc1ccc(/C=C/c2ccccc2)cc1,Potency,[1],inactive
same,Potency,[7],617 nM (active)
same,Potency,[8],inactive
same,Potency,[3],2.11 µM (active)
same,Potency,[4],1.88 µM (active)
Cc1ccc2nc(N)[nH]c(=O)c2c1Sc1ccncc1,Potency,[1],inactive
same,Potency,[2],inactive
same,Potency,[7],7.76 µM (active) and 10.7 µM (active)
same,Potency,[3],2.3 µM (active)
same,Potency,[4],2.05 µM (active)
same,activity,[9],-5.5%
same,"activity change, negative = inhibition",[10],2.89%
same,activity,[11],1.11%
same,activity,[12],1.12%
CC(=O)NC(Cc1ccccc1)C(=O)O (stereo not given),Potency,[1],inactive
same,Potency,[7],inactive
same,outcome,[13],inactive
same,Potency,[8],inactive
same,Potency,[3],inactive
same,Potency,[4],inactive
O=C(O)c1ccccn1,Potency,[1],inactive
same,Potency,[2],inactive
same,Potency,[3],inactive
same,Potency,[4],inactive
same,outcome,[5],inactive
COCCOC(=O)C1=C(C)NC(C)=C(C(=O)OC/C=C/c2ccccc2)C1c1cccc([N+](=O)[O-])c1 (stereo not given),Potency,[1],inactive
same,Potency,[2],11200 nM (active)
same,Potency,[8],61.7 nM (active)
same,Potency,Papain (Carica papaya),inactive
same,Potency,[3],15 µM (active)
same,Potency,[4],21.1 µM (active)
same,Potency,[14],inactive
same,Potency,[15],inactive
COc1ccc(Cl)cc1C(=O)NCCc1ccc(S(=O)(=O)NC(=O)NC2CCCCC2)cc1,Potency,[1],inactive
same,Potency,[2],inactive
same,Potency,[3],inactive
same,activity,[9],-8.62%
same,"activity change, negative = inhibition",[10],-1.47%
same,activity,[11],-22.1%
same,activity,[12],-3.2%
O=C1NC(=O)[C@@]2(CCOc3ccc(F)cc32)N1,Potency,[1],inactive
same,Potency,[7],inactive
same,Potency,[8],inactive
same,Potency,Papain (Carica papaya),inactive
same,Potency,[3],inactive
same,Potency,[4],inactive
NC(=O)NC(=O)Cc1ccccc1,Potency,[1],inactive
same,Potency,[7],inactive
same,Potency,[8],inactive
same,Potency,[3],inactive
same,Potency,[4],inactive
Nc1ncnc2c1ncn2[C@@H]1O[C@H](CO)[C@@H](O)[C@H]1O,Potency,[1],inactive
same,Potency,[2],inactive
same,Potency,Papain (Carica papaya),inactive
same,Potency,[3],9.44 µM (active) and inactive
same,Potency,[4],5.96 µM (active) and inactive
CNC(=O)Oc1ccc2c(c1)[C@]1(C)CCN(C)[C@@H]1N2C,Potency,[1],inactive
same,Potency,[7],977 nM (active)
same,Potency,[8],inactive
same,Potency,Papain (Carica papaya),inactive
same,Potency,[3],inactive
same,Potency,[4],inactive
same,Potency,[16],inactive
same,Potency,[14],inactive
same,Potency,[15],inactive
same,Potency,[17],inactive
CC[C@H]1CN2CCc3cc(OC)c(OC)cc3[C@@H]2C[C@@H]1C[C@H]1NCCc2cc(OC)c(OC)cc21,Potency,[1],inactive
same,Potency,[7],inactive
same,Potency,[8],inactive
same,Potency,Papain (Carica papaya),inactive
same,Potency,[3],84.1 nM (active) and 132 nM (active)
same,Potency,[4],59.6 nM (active) and 118 nM (active)
same,outcome,[6],inactive
CCN(CC)CCNC(=O)c1cc(Cl)c(N)cc1OC,Potency,[1],inactive
same,Potency,[7],15500 nM (active)
same,outcome,[13],inactive
same,Potency,[8],inactive
same,Potency,Papain (Carica papaya),inactive
same,Potency,[3],inactive
same,Potency,[4],inactive
COc1cc2[nH]c(=O)[nH]c(=O)c2cc1OC,Potency,[1],inactive
same,Potency,[7],inactive
same,Potency,[8],inactive
same,Potency,[3],inactive
same,Potency,[4],inactive
CC(O)COc1ccccc1 (stereo not given),Potency,[1],inactive
same,Potency,[7],inactive
same,Potency,[8],inactive
same,Potency,[3],inactive
same,Potency,[4],inactive
